The values that follow come from PubChem BioAssay.

Values joined by “and” are separate entries in the source; they are usually repeats but may differ in a detail not shown here. Equal entries are not always repeated. Active and inactive are the calls of the source.

Test [1] deals with Plasmodium falciparum Sir2 (PF13_0152, Sir2A). In words: Plasmodium falciparum Sir2A binding compounds – biochemical, small-molecule microarray, 635 nm fluorescence, primary screen (AID 1098).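 Also: score merges spot fluorescence intensity with its signal-to-noise ratio.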 Conditions: fluorescence 635 nm, higher = more signal.
The nature of test [2]: probe aDKK1 binding to arrayed compounds – biochemical, biotinylated probe, 635/667 nm fluorescence, primary screen (AID 1099).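 Also: score merges 667nm spot fluorescence with signal to noise across triplicate slides.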 Conditions: small-molecule microarray, higher = more signal.
Test [3] is described as follows: probe aCHRDL2 binding to arrayed compounds – biochemical, biotinylated probe, 635/667 nm fluorescence, primary screen (AID 1100). Conditions: small-molecule microarray, higher = more signal.
A short description of test [4]: change in splice reporter luminescence, either direction, cell-based, HEK293, spliceosome inhibition project, primary screen (AID 1101).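 Also: HEK293 cells carrying a splicing-competent luciferase reporter gene; test concentration not given here.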 To be noted: HEK293 splicing luciferase reporter, 24 h, higher = more signal, called active from +8 up or from −8 down.
The target in test [5] is Fibroblast growth factor 10 (Homo sapiens) (UniProt O15520). In words: compounds binding fibroblast growth factor 10 – biochemical, small-molecule microarray, 635 nm fluorescence, primary screen (AID 1102). To be noted: FGF10 binding, fluorescence 635 nm, higher = more signal.
For test [6], the system named is glycogen synthase kinase-3 (GSK3A per assay name; protocol says GSK3B). In words: compounds binding glycogen synthase kinase-3 – biochemical, small-molecule microarray, 635 nm fluorescence, GSK3A, primary screen (AID 1103). Also: the record names both GSK3A and GSK3B. To be noted: fluorescence 635 nm, higher = more signal.
Test [7] deals with Epidermal growth factor receptor (Homo sapiens) (UniProt P00533). Briefly: compounds binding epidermal growth factor receptor – biochemical, small-molecule microarray, 635 nm fluorescence, primary screen (AID 1104).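 Also: score merges 667 nm emission intensity with spot signal to noise over triplicate slides.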 Conditions: EGFR binding, higher = more signal.
The target in test [8] is Follistatin-related protein 3 (Homo sapiens) (UniProt O95633). Briefly: compounds binding follistatin-related protein 3 – biochemical, small-molecule microarray, 635 nm fluorescence, primary screen (AID 1105).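 Also: score merges emission near 667 nm and signal to noise per printed spot across three slides.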 To be noted: FSTL3 binding, higher = more signal.
Test [9] has as its target Dickkopf-related protein 1 (Homo sapiens) (UniProt O94907). Briefly: small molecules binding DKK1 protein – biochemical, small-molecule microarray, 635 nm fluorescence scan, primary screen (AID 1106).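 Also: score merges emission near 667 nm with signal to noise over three replicate slides.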 To be noted: higher = more signal.
Test [10] has as its system Inhibin beta A chain (activin A). Briefly: small molecules binding activin A – biochemical, small-molecule microarray, 635 nm fluorescence scan, primary screen (AID 1107).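 Also: mouse activin A protein probed at 4.33 µg/mL on printed slides; score merges bound-protein fluorescence near 667 nm with spot signal-to-noise.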 Conditions: INHBA, higher = more signal.
In test [11] the test system is Human papillomavirus type 1a protein E7 (residues 44-93). Briefly: small molecules binding HPV E7 44-93 – biochemical, small-molecule microarray, residues 44-93, 635 nm fluorescence, primary screen (AID 1108).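 Also: E7 fragment applied at 1 µg/mL in TBST for 1 h at 4 C; score combines spot fluorescence with its signal to noise ratio.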 To be noted: fluorescence 635 nm, higher = more signal.
Test [12] is described as follows: hepatitis C replication reporter changes, two-sided – Huh7 cells, luciferase reporter, HCV replication inhibitor project, primary screen (AID 1109).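 Also: huh7 hepatoma cells harbouring a luciferase neomycin HCV replicon reporter; luciferase luminescence as measure of HCV replicon replication; test concentration not given here.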 To be noted: Huh7 HCV replicon luciferase reporter, 48 h; higher = more signal.
Test [13] has as its target Left-right determination factor 2 (Homo sapiens) (UniProt O00292). Briefly: small molecules binding LEFTY2 protein – biochemical, small-molecule microarray, 635 nm fluorescence scan, primary screen (AID 1110). Conditions: higher = more signal.
Test [14] has as its target Calmodulin-1 (Homo sapiens) (UniProt P0DP23). Briefly: small molecules binding calmodulin-1 with EGTA – biochemical, small-molecule microarray, Cy5-labelled CALM1, profiling panel (AID 1111).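 Also: labelled calmodulin applied in Tris saline Tween buffer holding calcium plus EGTA and DTT.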 To be noted: Cy5-CALM1 binding fluorescence, higher = more signal.
The target is the same in test [15]. In words: small molecules binding Ca-loaded calmodulin-1 – biochemical, small-molecule microarray, Cy5-labelled CALM1, plus calcium, artefact control for SMM control-protein annotation, profiling panel (AID 1112).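 Also: score merges spot fluorescence with signal to noise from triplicate slides.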 Conditions: Cy5-CALM1 binding fluorescence, higher = more signal.
A short description of test [16]: probe aWnt5a binding to arrayed compounds – biochemical, biotinylated probe, 635/667 nm fluorescence, primary screen (AID 1113).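 Also: score merges 667 nm fluorescence intensity with signal-to-noise per printed feature.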 Conditions: small-molecule microarray, higher = more signal.
Test [17] can be described thus: probe aShh binding to arrayed compounds – biochemical, biotinylated probe, 635/667 nm fluorescence, primary screen (AID 1114).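 Also: probe is biotin-labelled aShh protein from a stem cell growth factor screen; measures binding of labelled protein to compounds printed on the slide; score merges feature fluorescence at 667 nm with signal-to-noise.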 Conditions: small-molecule microarray, higher = more signal.
The nature of test [18]: probe aNog binding to arrayed compounds – biochemical, biotinylated probe, 635/667 nm fluorescence, primary screen (AID 1115).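 Also: probe is biotinylated aNog protein used at 0.15 µg/mL for 1 h at 4 C; z-score combines 667 nm fluorescence of each spot with its signal to noise.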 Conditions: small-molecule microarray, higher = more signal.
Test [19] deals with Torsin-1A-interacting protein 1 (Homo sapiens) (UniProt Q5JTV8). In words: compound microarray binding of lysate hLAP1 – cell lysate, small-molecule microarray, COS7 lysate, 635/667 nm fluorescence, primary screen (AID 1116). Conditions: 635 nm fluorescence, higher = more signal.
The target of test [20] is Alpha-bungarotoxin (Bungarus multicinctus) (UniProt P60615). Briefly: compounds binding labelled alpha-BTX control protein – biochemical, small-molecule microarray, Alexa647 label, 635/667 nm fluorescence, artefact control for SMM control protein annotation, profiling panel (AID 1117). Conditions: alpha-BTX-A647 binding fluorescence, higher = more signal.
Chain of Alpha-bungarotoxin (Bungarus multicinctus) (P60615 whole entry, looked up): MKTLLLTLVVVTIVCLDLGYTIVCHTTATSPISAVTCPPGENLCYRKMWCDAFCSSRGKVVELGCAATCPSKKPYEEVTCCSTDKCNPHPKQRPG

Chain of Dickkopf-related protein 1 (Homo sapiens) (O94907 whole entry, looked up): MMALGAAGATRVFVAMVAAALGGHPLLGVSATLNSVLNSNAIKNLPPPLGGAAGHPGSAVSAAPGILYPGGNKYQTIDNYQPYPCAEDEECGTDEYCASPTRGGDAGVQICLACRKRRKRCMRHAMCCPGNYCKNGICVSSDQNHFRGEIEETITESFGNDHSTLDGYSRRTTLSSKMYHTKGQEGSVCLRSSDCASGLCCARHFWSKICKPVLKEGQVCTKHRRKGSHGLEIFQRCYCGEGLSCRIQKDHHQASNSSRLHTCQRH
Chain of Left-right determination factor 2 (Homo sapiens) (O00292 whole entry, looked up): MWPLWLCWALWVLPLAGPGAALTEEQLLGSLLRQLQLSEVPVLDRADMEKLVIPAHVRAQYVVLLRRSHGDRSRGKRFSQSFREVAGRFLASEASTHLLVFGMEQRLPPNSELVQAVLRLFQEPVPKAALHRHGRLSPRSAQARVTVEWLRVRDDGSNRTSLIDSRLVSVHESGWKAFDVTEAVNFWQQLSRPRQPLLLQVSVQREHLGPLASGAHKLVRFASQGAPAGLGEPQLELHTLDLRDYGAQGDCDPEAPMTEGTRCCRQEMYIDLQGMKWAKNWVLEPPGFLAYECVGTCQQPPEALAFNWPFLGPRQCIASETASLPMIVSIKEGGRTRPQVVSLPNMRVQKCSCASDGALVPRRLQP
Chain of Torsin-1A-interacting protein 1 (Homo sapiens) (Q5JTV8 whole entry, looked up): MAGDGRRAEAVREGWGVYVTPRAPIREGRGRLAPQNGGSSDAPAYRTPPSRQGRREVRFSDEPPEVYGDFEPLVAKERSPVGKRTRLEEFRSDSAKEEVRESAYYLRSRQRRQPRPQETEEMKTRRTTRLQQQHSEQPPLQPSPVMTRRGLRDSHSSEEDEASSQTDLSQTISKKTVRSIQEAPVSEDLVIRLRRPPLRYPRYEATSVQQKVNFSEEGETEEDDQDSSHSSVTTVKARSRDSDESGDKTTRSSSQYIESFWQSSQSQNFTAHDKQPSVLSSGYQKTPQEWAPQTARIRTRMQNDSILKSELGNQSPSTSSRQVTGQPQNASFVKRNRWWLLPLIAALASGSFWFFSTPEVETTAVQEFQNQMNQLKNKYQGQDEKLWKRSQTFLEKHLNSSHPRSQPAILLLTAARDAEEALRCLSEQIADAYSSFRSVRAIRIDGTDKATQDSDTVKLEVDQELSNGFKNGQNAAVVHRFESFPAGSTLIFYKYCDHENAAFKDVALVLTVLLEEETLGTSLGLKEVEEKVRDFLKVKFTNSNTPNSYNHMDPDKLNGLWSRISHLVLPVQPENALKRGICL
Chain of Epidermal growth factor receptor (Homo sapiens) (P00533 whole entry, looked up): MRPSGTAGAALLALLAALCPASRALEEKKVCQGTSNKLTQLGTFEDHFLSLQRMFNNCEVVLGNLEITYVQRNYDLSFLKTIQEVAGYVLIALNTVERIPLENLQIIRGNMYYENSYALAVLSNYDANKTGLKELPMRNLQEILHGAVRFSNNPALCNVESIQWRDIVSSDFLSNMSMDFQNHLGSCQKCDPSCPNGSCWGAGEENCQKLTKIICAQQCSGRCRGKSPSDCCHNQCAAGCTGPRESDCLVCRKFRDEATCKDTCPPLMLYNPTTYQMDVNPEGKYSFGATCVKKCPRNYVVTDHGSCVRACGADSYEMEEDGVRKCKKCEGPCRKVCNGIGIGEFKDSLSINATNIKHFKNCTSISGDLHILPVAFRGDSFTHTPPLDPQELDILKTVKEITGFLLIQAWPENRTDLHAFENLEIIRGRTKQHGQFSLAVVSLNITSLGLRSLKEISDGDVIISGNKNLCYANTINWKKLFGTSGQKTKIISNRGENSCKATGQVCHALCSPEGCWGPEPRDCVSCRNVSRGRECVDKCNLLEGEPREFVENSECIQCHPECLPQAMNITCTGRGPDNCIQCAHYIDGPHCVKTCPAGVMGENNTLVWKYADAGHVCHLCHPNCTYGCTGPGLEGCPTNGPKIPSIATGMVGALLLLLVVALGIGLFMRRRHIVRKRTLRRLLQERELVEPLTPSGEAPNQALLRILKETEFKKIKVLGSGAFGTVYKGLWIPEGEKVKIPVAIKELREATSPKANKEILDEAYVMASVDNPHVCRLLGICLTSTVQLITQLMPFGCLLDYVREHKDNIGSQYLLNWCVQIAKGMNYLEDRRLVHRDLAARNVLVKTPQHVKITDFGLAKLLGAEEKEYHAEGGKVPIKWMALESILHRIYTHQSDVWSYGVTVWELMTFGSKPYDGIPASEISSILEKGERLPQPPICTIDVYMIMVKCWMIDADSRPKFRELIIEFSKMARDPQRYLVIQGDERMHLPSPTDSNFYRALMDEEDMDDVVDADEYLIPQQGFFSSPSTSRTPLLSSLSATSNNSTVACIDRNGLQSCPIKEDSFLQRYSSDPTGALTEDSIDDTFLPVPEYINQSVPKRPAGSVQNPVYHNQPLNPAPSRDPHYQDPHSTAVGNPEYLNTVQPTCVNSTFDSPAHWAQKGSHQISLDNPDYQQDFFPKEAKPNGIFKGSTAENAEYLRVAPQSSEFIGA
Chain of Fibroblast growth factor 10 (Homo sapiens) (O15520 whole entry, looked up): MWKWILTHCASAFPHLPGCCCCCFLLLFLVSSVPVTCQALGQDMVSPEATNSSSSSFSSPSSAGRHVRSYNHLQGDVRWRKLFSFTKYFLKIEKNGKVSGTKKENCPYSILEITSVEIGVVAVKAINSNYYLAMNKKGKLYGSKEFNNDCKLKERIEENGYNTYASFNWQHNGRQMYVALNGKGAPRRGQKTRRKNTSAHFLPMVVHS
Chain of Follistatin-related protein 3 (Homo sapiens) (O95633 whole entry, looked up): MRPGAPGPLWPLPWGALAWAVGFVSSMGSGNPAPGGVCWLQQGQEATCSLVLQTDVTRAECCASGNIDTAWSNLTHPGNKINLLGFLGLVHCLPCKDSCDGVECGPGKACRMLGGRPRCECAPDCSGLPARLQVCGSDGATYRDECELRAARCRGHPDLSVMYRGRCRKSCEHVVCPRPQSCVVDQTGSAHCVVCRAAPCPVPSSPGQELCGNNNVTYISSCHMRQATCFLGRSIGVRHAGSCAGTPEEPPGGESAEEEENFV

Consider `O=C1NC(=O)C2C1C=CC(C(O)c1ccc([N+](=O)[O-])cc1)N2Nc1ccc(Cl)cc1Cl` (stereo not given), for which the composite z-score was 0.59 and 0.0889 in test [1]; -0.0543 and 1.09 in [2]; 0.765 and 0.824 in [3]; 0.945 and 0.229 in test [5]; 0.0563 and 0.737 in test [6]; 0.0939 and -0.12 in test [7]. Moreover, the composite z-score in test [8] was 0.272 and 0.132; in [9] it was 0.0264 and -0.297; in test [10], 1.13 and 1.31; in test [11], 0.481 and -0.621; in test [13], -0.176 and -0.0882; in test [14] it was 1.01 and 1.48. The composite z-score was 0.436 and 0.0078 in test [15]; -0.0566 and 0.0775 in test [16]; 0.0326 and -0.241 in [17]; 1.94 and 2.12 in [18]; 1.9 and 1.62 in test [19]; 1.18 and 1.56 in test [20]. The z-score in test [4] is -1.06 (inactive) and -1.49 (inactive); in test [12], 0.175 and -1.19.

As to `Cc1ccc(S(=O)(=O)N[C@H]2COC(=O)[C@@H](C)COC(=O)[C@H](C)NC(=O)CC=C[C@H]2C)cc1`, the composite z-score in [1] is 0.163; in test [2] it was -0.45; in test [3], -0.972; in test [5] it was 0.752; in [6], 0.393; in test [7] it was 0.554. The composite z-score was 0.804 in test [8]; 0.881 in test [9]; -0.108 in [10]; -0.799 in test [11]; 0.715 in test [13]; -0.82 in test [14]. For the same compound, the composite z-score in [15] was -0.994; in test [16] it was 0.027; in test [17], 0.0538; in test [18], -0.234; in [19], 1.09; in [20], -0.458. For the same compound, the z-score in test [4] is 0.00442 (inactive); in test [12], -0.128.

Turning to `C=C[C@@H](C)[C@@H](O)c1ccc(O)c2ccccc12`, the composite z-score is 1.02 and -0.0966 in [1]; -0.419 and -0.315 in test [2]; 0.238 and 0.216 in test [3]; -0.665 and -0.654 in test [5]; -1.52 and -0.746 in test [6]; -0.815 and -1.04 in [7]. Besides, the composite z-score in test [8] was -0.961 and -0.644; in test [9] it was -0.598 and 0.088; in test [10] it was 0.936 and 0.89; in test [11], -0.719 and -0.288; in test [13], -1.21 and -0.861; in [14] it was -0.878 and -0.992. Also, the composite z-score is -0.36 and -0.903 in test [15]; -0.146 and -0.236 in [16]; 0.23 and -0.214 in test [17]; -0.337 and -0.411 in test [18]; -0.802 and 0.0066 in test [19]; -1.29 and 1.65 in [20]. Further, the z-score in test [4] is 0.591 (inactive) and -0.814 (inactive); in test [12], -1.55 and -2.15.

For the compound `CO[C@@H]1COC(=O)CC=C[C@H](C)[C@@H](NS(=O)(=O)c2ccc(C)cc2)COC(=O)CC=C[C@@H]1C`, the composite z-score in [1] was 0.462 and 1.72; in test [2], -0.378 and -0.3; in [3] it was -0.823 and -0.867; in [5] it was 0.819 and 0.365; in test [6], 0.875 and 0.415; in test [7], 0.858 and 0.943. The composite z-score in test [8] was 1.32 and 1.4; in [9] it was 0.597 and 1.3; in [10], -0.113 and 1.32; in test [11], 0.494 and -1.3; in [13], 0.687 and 0.845; in test [14], -0.653 and -0.748. For the same compound, the composite z-score in test [15] was -1.02 and -1.12; in test [16], -0.101 and -0.126; in test [17], 0.0121 and -0.156; in test [18] it was -0.23 and -0.289; in test [19], 0.149 and 0.483; in test [20], 1.15 and -0.0808. Also, the z-score in test [4] was -0.338 (inactive) and -0.57 (inactive); in test [12] it was -1.06 and -1.76.

In the case of `C#CCN1C(/C=C/c2ccccc2)C(=O)OC[C@H]1c1ccccc1` (stereo not given in full), the composite z-score in test [1] was 0.025 and 1.16; in test [2], -0.23 and -0.207; in test [3], -0.688 and -0.55; in test [5] it was 0.33 and 0.0389; in test [6] it was 0.658 and 0.0786; in test [7], 0.62 and 0.18. Moreover, the composite z-score in test [8] was 0.755 and 0.747; in test [9] it was 0.69 and 0.375; in [10], 0.902 and 0.0774; in test [11], 0.267 and 0.514; in [13], 0.673 and 0.247; in test [14], -0.451 and -0.295. Further, the composite z-score in [15] is -0.545 and -0.383; in test [16] it was -0.0033 and -0.0607; in test [17], 0.0328 and -0.138; in test [18], -0.115 and -0.385; in [19], 0.341 and -0.35; in [20] it was 0.348 and -0.144. Moreover, the z-score was -2.64 (inactive) and -0.366 (inactive) in test [4]; -1 and -2.09 in test [12].
